# Laboratory results reported in the supplement of paper PMC8007513.
# Structures can show the parent of a compound that is named as a salt. ± gives the standard error. The campaign covered roughly 1,300 compounds. About 75 (6%) showed an effect of 50% or more. For the sample, strong results were picked, then their nearest neighbours and some compounds at random.
# Tested on: Trichoderma virens ATCC 9645
# Assay: growth yield (OD600) relative to untreated control; higher = less growth inhibition
# Conditions: compound concentration: 100 uM
# Method in brief: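 Spores of Trichoderma virens ATCC 9645, taken from potato dextrose agar plates grown for 7 days, were suspended at 15,000 spores ml^−1 in potato dextrose broth. In 96-well plates, 100 μl aliquots held library compounds at 100 μM final, either alone or together with a biocide at 200 ng ml^−1, and were grown at 30 °C. A BioTek EL800 read OD600 at 40 h and 72 h. Growth values are given relative to the control lacking both agents and are means of duplicate screens.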
SMILES,growth yield (40 h) [%],growth yield (72 h) [%]
Nc1nc(=O)c2nc(CNc3ccc(C(=O)N[C@@H](CCC(=O)O)C(=O)O)cc3)cnc2[nH]1 [Folic acid],102 ± 1.4,104.7 ± 0.42
CCOC(=O)O[C@]1(C(=O)OCCl)CC[C@H]2[C@@H]3CCC4=CC(=O)C=C[C@]4(C)[C@H]3[C@@H](O)C[C@@]21C [Loteprednol etabonate],97.7 ± 3.6,97.4 ± 3.5
O=C(O)/C=C/c1ccc(Cn2ccnc2)cc1 [Ozagrel hydrochloride],110 ± 9.5,106 ± 5.1
CN1CCC(=C2c3ccccc3CCc3cccnc32)CC1 [Azatadine maleate],107 ± 7.9,104 ± 4.2
COc1cc2nc(N3CCN(C(=O)c4ccco4)CC3)nc(N)c2cc1OC [Prazosin hydrochloride],105 ± 5.7,101 ± 1.4
CN(C)C(=N)NC(=N)N [Metformin hydrochloride],105 ± 7.2,103 ± 5.3
O=C(NCCO[N+](=O)[O-])c1cccnc1 [Nicorandil],102.9 ± 0.32,102 ± 4.2
Cn1c(=O)c2c(ncn2CC(=O)O)n(C)c1=O [Acefylline],96.6 ± 1.9,95.12 ± 0.94
Clc1ccccc1C(c1ccccc1)(c1ccccc1)n1ccnc1 [Clotrimazole],2.38 ± 1.8,1.89 ± 1.1
Nc1ccc(/N=N/c2ccccc2)c(N)n1 [Phenazopyridine hydrochloride],21.1 ± 1.4,49.4 ± 6.2
C[C@H](Cc1cc2c(c(C(N)=O)c1)N(CCCO)CC2)NCCOc1ccccc1OCC(F)(F)F [Silodosin],105,100 ± 2.3
CSc1ccc2c(c1)N(CCC1CCCCN1C)c1ccccc1S2 (stereo not given) [Thioridazine hydrochloride],53.8 ± 6.2,83 ± 2.6
CN(C)CCCN1c2ccccc2Sc2ccccc21 [Promazine hydrochloride],91.33 ± 0.16,95.6
CC(C)n1c(/C=C/C(O)CC(O)CC(=O)O)c(-c2ccc(F)cc2)c2ccccc21 (stereo not given) [Fluvastatin sodium salt],1.91 ± 1.3,1.78 ± 0.94
NC(=O)c1cc[n+](CC2=C(C(=O)[O-])N3C(=O)[C@@H](NC(=O)[C@@H](c4ccccc4)S(=O)(=O)O)[C@H]3SC2)cc1 [Cefsulodin sodium salt],95 ± 4.8,99.3 ± 3.2
CCc1oc2ccccc2c1C(=O)c1cc(Br)c(O)c(Br)c1 [Benzbromarone],40.7 ± 5.7,77.8 ± 4.8
Clc1ccc(CCC(Cn2ccnc2)Sc2c(Cl)cccc2Cl)cc1 (stereo not given) [Butoconazole nitrate],3.49,2.31
C[N+](C)(CCOc1ccccc1)Cc1ccccc1.O=C([O-])c1cc2ccccc2cc1O [Bephenium hydroxynaphthoate],73.2 ± 1.1,79.6 ± 2.2
COc1c(O[C@@H]2O[C@H](CO)[C@@H](O)[C@H](O)[C@H]2O)cc2c(c1OC)-c1ccc(SC)c(=O)cc1[C@@H](NC(C)=O)CC2 [Thiocolchicoside],101 ± 1.4,103 ± 2.2
CN(C)CCN(Cc1ccc(Cl)cc1)c1ccccn1 [Chloropyramine hydrochloride],98.8 ± 1.9,96.2 ± 2.6
CCCCOc1ccc(C(=O)CCN2CCCCC2)cc1 [Dyclonine hydrochloride],93.6 ± 3,98.7 ± 1.6
CC(=O)N1CCN(c2ccc(OCC3COC(Cn4ccnc4)(c4ccc(Cl)cc4Cl)O3)cc2)CC1 (stereo not given) [Ketoconazole],2.22 ± 1.3,1.68 ± 0.84

SMILES,growth yield (40 h) [%],growth yield (72 h) [%]
Nc1nc2c(ncn2COC(CO)CO)c(=O)[nH]1 [Ganciclovir],106 ± 4.3,103 ± 4
NC[C@@H]1O[C@H](O[C@H]2[C@@H](O)[C@H](O[C@@H]3[C@@H](O)[C@H](N)C[C@H](N)[C@H]3O[C@H]3O[C@H](CO)[C@@H](O)[C@H](O)[C@H]3N)O[C@@H]2CO)[C@H](N)[C@@H](O)[C@@H]1O [Paromomycin sulfate],102.6 ± 0.32,96.59 ± 0.32
CC1CC(OC(=O)c2ccccc2O)CC(C)(C)C1 (stereo not given) [Homosalate],109 ± 3.2,105.8 ± 0.32
CO/N=C(\C(=O)N[C@@H]1C(=O)N2C(C(=O)O)=C(COC(N)=O)CS[C@H]12)c1ccco1 [Cefuroxime sodium salt],96.9 ± 2.9,89.9 ± 1.1
CSc1ccc2c(c1)C(N1CCN(C)CC1)Cc1ccccc1S2 (stereo not given) [Methiothepin maleate],43.5 ± 3.5,75.4 ± 3.2
CCN(Cc1ccncc1)C(=O)C(CO)c1ccccc1 (stereo not given) [Tropicamide],99.6 ± 1.8,102 ± 1.1
COc1ccc(C[C@@H]2c3cc(OC)c(OC)cc3CC[N@+]2(C)CCC(=O)OCCCCCOC(=O)CC[N@@+]2(C)CCc3cc(OC)c(OC)cc3[C@H]2Cc2ccc(OC)c(OC)c2)cc1OC [Cisatracurium besylate],95 ± 1.3,94 ± 3.4
C/C(=C(\CCOP(=O)(O)O)SC(=O)c1ccccc1)N(C=O)Cc1cnc(C)nc1N [Benfotiamine],99.75 ± 0.64,96.38 ± 0.1
CC(N/C(=N\C#N)Nc1ccncc1)C(C)(C)C (stereo not drawn) [Pinacidil],100 ± 2.2,103 ± 0.21
CN1[C@@H]2CC[C@H]1C[C@@H](OC(=O)c1c[nH]c3ccccc13)C2 [Tropisetron hydrochloride],104 ± 10,104 ± 8.6
CCn1cc(C(=O)O)c(=O)c2cnc(N3CCNCC3)nc21 [Pipemidic acid],94.4 ± 3.5,92.7
Cc1c(F)c(N2CCNC(C)C2)cc2c1c(=O)c(C(=O)O)cn2C1CC1 (stereo not given) [Grepafloxacin],99.9 ± 1.4,97.53 ± 0.63
CCCCCCNC(=O)n1cc(F)c(=O)[nH]c1=O [Carmofur],16.4 ± 0.48,33.1 ± 5.5
Cc1c(NC(C)C)c(=O)n(-c2ccccc2)n1C [Isopyrin hydrochloride],100.9 ± 0.79,96.17 ± 0.52
CCC(C)(C)C(=O)O[C@H]1C[C@@H](C)C=C2C=C[C@H](C)[C@H](CC[C@@H]3C[C@@H](O)CC(=O)O3)[C@H]21 [Simvastatin],103 ± 1.3,96.2 ± 4.5
Cc1onc(-c2ccccc2)c1C(=O)N[C@@H]1C(=O)N2[C@@H]1SC(C)(C)[C@@H]2C(=O)O [Oxacillin sodium],111 ± 1.6,105 ± 1.4
OCCN1CCN(CCCN2c3ccccc3Sc3ccc(C(F)(F)F)cc32)CC1 [Fluphenazine dihydrochloride],44 ± 6.2,90.3 ± 8.9
Cc1cc(C(C)(C)CC(C)(C)C)ccc1OCCOCC[N+](C)(C)Cc1ccccc1 [Methyl benzethonium chloride],1.43 ± 0.79,0.944 ± 0.52
CN1CCN(CCCN2c3ccccc3Sc3ccc(C(F)(F)F)cc32)CC1 [Trifluoperazine dihydrochloride],20 ± 0.95,63.35 ± 0.42
N[C@@H]1CCCCN(c2c(F)cc3c(=O)c(C(=O)O)cn(C4CC4)c3c2Cl)C1 [Besifloxacin hydrochloride],93.4 ± 6.3,91.6 ± 8.3
CCC[C@H](N[C@@H](C)C(=O)N1[C@H](C(=O)O)C[C@@H]2CCCC[C@@H]21)C(=O)OCC [Perindopril],101 ± 3.5,96.9 ± 2.5
N=C(N)NC(=O)Cc1c(Cl)cccc1Cl [Guanfacine hydrochloride],97.1 ± 1.4,101.3 ± 0.63

SMILES,growth yield (40 h) [%],growth yield (72 h) [%]
NS(=O)(=O)c1cc2c(cc1C(F)(F)F)NC(Cc1ccccc1)NS2(=O)=O (stereo not given) [Bendroflumethiazide],106 ± 3.3,102 ± 3.4
CC(Cc1cccc(C(F)(F)F)c1)NCCOC(=O)c1ccccc1 (stereo not given) [Benfluorex],83.5 ± 3.5,95.9 ± 1.9
O=C(CCCN1CCC(O)(c2ccc(Br)cc2)CC1)c1ccc(F)cc1 [Bromperidol],104.4 ± 0.48,105.4 ± 0.1
Oc1ccc(OCc2ccccc2)cc1 [Monobenzone],48.6 ± 0.64,53.3 ± 1.7
CC(C)(C)NC(=O)[C@@H]1C[C@@H]2CCCC[C@@H]2CN1C[C@@H](O)[C@H](Cc1ccccc1)NC(=O)[C@H](CC(N)=O)NC(=O)c1ccc2ccccc2n1 [Saquinavir mesylate],110 ± 3.3,107 ± 3.1
O=C(O)CCNC(=O)c1ccc(/N=N/c2ccc(O)c(C(=O)O)c2)cc1 [Balsalazide Sodium],107 ± 1.4,101.9 ± 0.84
O=C(Nc1ccc([N+](=O)[O-])cc1Cl)c1cc(Cl)ccc1O [Niclosamide],96.1 ± 0.16,96.59 ± 0.1
CC(C(=O)O)c1cccc(Oc2ccccc2)c1 (stereo not given) [Fenoprofen calcium salt dihydrate],97.5 ± 10,97.7 ± 13
O=P(O)(O)C(O)(Cn1ccnc1)P(=O)(O)O [Zoledronic acid hydrate],108 ± 4.5,109 ± 1.6
CN[C@@H]1[C@H](O[C@H]2[C@H](O[C@H]3[C@H](O)[C@@H](O)[C@H](N=C(N)N)[C@@H](O)[C@@H]3N=C(N)N)O[C@@H](C)[C@]2(O)C=O)O[C@@H](CO)[C@H](O)[C@H]1O [Streptomycin sulfate],103 ± 1.3,104.35 ± 0.1
Cc1cnc(C(=O)NCCc2ccc(S(=O)(=O)NC(=O)NC3CCCCC3)cc2)cn1 [Glipizide],103.7 ± 0.48,104.3 ± 0.52
Nc1nc(NC2CC2)c2ncn([C@H]3C=C[C@@H](CO)C3)c2n1 [Abacavir Sulfate],97.2 ± 2.5,98.48 ± 0.1
C[C@@H]1C[C@H]2[C@@H]3C[C@H](F)C4=CC(=O)C=C[C@]4(C)[C@@]3(F)[C@@H](O)C[C@]2(C)[C@@]1(O)C(=O)COC(=O)C(C)(C)C [Flumethasone pivalate],106 ± 7.2,104 ± 5.3
N#Cc1ccc(C(c2ccc(C#N)cc2)n2cncn2)cc1 [Letrozole],103 ± 1.1,101.5 ± 0.42
CCOC(=O)O[C@]1(C(=O)COC(=O)CC)CC[C@H]2[C@@H]3CCC4=CC(=O)C=C[C@]4(C)[C@H]3[C@@H](O)C[C@@]21C [Prednicarbate],118 ± 3,114 ± 2.8
CN(C)CCOC1=Cc2ccccc2Sc2ccc(Cl)cc21 [Zotepine],89.7 ± 14,114 ± 11
Nc1nc2n[nH]nc2c(=O)[nH]1 [Azaguanine-8],3.49 ± 0.95,2.62 ± 0.1
CO/N=C(\C(=O)N[C@@H]1C(=O)N2C(C(=O)OC(C)OC(C)=O)=C(COC(N)=O)CS[C@H]12)c1ccco1 (stereo not given in full) [Cefuroxime axetil],97.05 ± 0.16,96.5 ± 1.7
NCCNCCNCCNCCN [Tetraethylenepentamine pentahydrochloride],103 ± 2.5,99.8 ± 2.9
CC(C)c1c(C(=O)Nc2ccccc2)c(-c2ccccc2)c(-c2ccc(F)cc2)n1CC[C@@H](O)C[C@@H](O)CC(=O)O [Atorvastatin],106,85.1 ± 10
CCCCOc1ccc(OCCCN2CCOCC2)cc1 [Pramoxine hydrochloride],89.6 ± 1.9,90.5 ± 2.2
